Measurements reported in PubChem BioAssay (NCATS).
Results filed as inconclusive are left out. Activity calls are given as the source filed them. Calls come from the whole dose curve; as a rule, active = well fitted curve in the direction sought with a large enough effect; inconclusive = small, poorly fitted or top-dose-only effect, or another doubt; inactive = no such curve, though single readings can be large; an effect the other way counts as inactive or inconclusive. Bridge positions count the residues as written; N and C are the ends. Square brackets hold non-standard residues; d marks the D form. Side chains are listed from the residue outwards. Peptide text beside a SMILES is read from it. * marks the point of attachment. Phg(4-OMe) = COc1ccc([C@H](N)C(=O)O)cc1; d(aIle) = CC[C@H](C)[C@@H](N)C(=O)O; d(aThr) = C[C@@H](O)[C@@H](N)C(=O)O; NMeF = CN[C@@H](Cc1ccccc1)C(=O)O; Isobutyryl = CC(C)C(=O)*

What was measured:
[1] = OV-KATE Cancer Cell Toxicity qHTS against the NCATS CANVASS Library (AID 1347345); note: potency is the fitted concentration of half-maximal effect
Summary of the method: (§1)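 Per well, 1000 cells; exposure 72 h with compound at 11 final concentrations; readout CellTiter-Glo luminescence.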

[2] = OV-SAHO Cancer Cell Toxicity qHTS against the NCATS CANVASS Library (AID 1347348); note: nearly all actives have a fitted effect of over 55% in size; note: potency is the fitted concentration of half-maximal effect
Summary of the method: as §1

[3] = COV-362 Cancer Cell Toxicity qHTS against the NCATS CANVASS Library (AID 1347352); note: potency is the fitted concentration of half-maximal effect
Summary of the method: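 qHTS cytotoxicity: compounds tested in 11 concentrations on 1000 seeded cells per well over 72 h; bortezomib served as control; signal from CellTiter-Glo luminescence.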

[4] = HEK293 12hr Apoptosis Induction qHTS against the NCATS CANVASS Library (AID 1347361)
Summary of the method: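 HEK293 cells (500/well, DMEM + 10% FBS) were exposed to natural products across an 11-point series for 12 hours at 37 degrees C. Caspase-3/7 activity was then measured with DEVD luciferase luminescence after 15 min at room temperature.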

[5] = molecular target: Luciferin 4-monooxygenase (Photinus pyralis) (UniProt P08659); test: Firefly luciferase counterscreen qHTS: Assay Interference Panel against the NCATS CANVASS Library (AID 1347363); note: series mostly up to about 57 µM
Summary of the method: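 Purified P. pyralis luciferase (0.04 ug/mL, 4x reagent) added to Tris-acetate buffer with 0.013 mM D-luciferin, 0.013 mM ATP and 13.3 mM Mg-acetate; compounds preincubated 15 min, then luminescence read after 5 min, RT.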

[6] = KB-8-5-11 Cancer Cell Toxicity qHTS against the NCATS CANVASS Library (AID 1347364); note: nearly all actives have a fitted effect of over 75% in size; note: potency is the fitted concentration of half-maximal effect
Summary of the method: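 Natural products were titrated in 11 points onto KB-8-5-11 cells, 500 per well, and cytotoxicity was scored from CellTiter-Glo luminescence after 72 hr culture.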

[7] = molecular target: Nuclear receptor subfamily 1 group I member 3 (Homo sapiens) (UniProt Q14994); test: qHTS for Constitutive Androstane Receptor (CAR) Antagonist screened against the NCATS CANVASS Library (AID 1347372); note: potency is the fitted concentration of half-maximal effect
Summary of the method: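 HepG2 cells stably carrying hCAR and CYP2B6-2.2kb luciferase reporter, 2500 cells/well, compound with 50 nM CITCO agonist for 24hr at 37C. ONE-Glo luminescence measured CAR activity; CellTiter-Fluor read viability.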

[8] = 10-beta competent E. coli microbial cell viability qHTS against the NCATS CANVASS Library (AID 1347376); note: series mostly up to about 46 µM
Summary of the method: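 Cytotoxicity toward competent E. coli is scored from cellular ATP content via BacTiter-Glo luminescence following overnight compound exposure at 37C, 5% CO2.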

[9] = DH5-alpha competent E. coli microbial cell viability qHTS against the NCATS CANVASS Library (AID 1347377); settings: outcome: dose series up to 46.1 µM unless noted
Summary of the method: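 Cell viability of competent DH5-alpha E. coli is scored from ATP content by luminescence. Cells sit overnight at 37C with compound across an 11-point concentration series.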

[10] = qHTS for Antimalaria activity screened against the NCATS CANVASS Library (AID 1347380); note: nearly all actives have a fitted effect of over 40% in size; note: potency is the fitted concentration of half-maximal effect
Summary of the method: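 Growth inhibition of asexual erythrocytic P. falciparum Dd2 was quantified by SYBR Green DNA staining. Cultures grew 72 h with compound (11-point series) in hypoxic gas at 37C; lysis and staining lasted 18 h.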

[11] = Inflammasome Signaling qHTS Counterscreen: IL-1-beta AlphaLISA counterscreen against the NCATS CANVASS Library (AID 1347381);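 note: cell-free check with purified IL-1β in medium and no THP-1 cells; series mostly up to about 57 µM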
Summary of the method: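 To flag interference with the AlphaLISA read-out, a known amount of purified IL-1-beta (4 pg) replaced cell supernatant. Detection used anti-IL-1-beta acceptor beads, biotinylated antibody and streptavidin donor beads at room temperature.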

[12] = Cytotoxicity qHTS for assessment of Hepg2 cells membrane integrity screened against the NCATS CANVASS Library (AID 1347387)
Summary of the method: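 Fluorescence proportional to lysed-cell number, from LDH leaking out of HepG2 cells exposed 5 hr at 37C to 0.59 nM - 46 uM compound (11-point qHTS), is measured after 10 min with CytoTox-ONE.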

[13] = SW1088 Cancer Cell Toxicity qHTS against the NCATS CANVASS Library (AID 1347350); note: nearly all actives have a fitted effect of over 75% in size; note: potency is the fitted concentration of half-maximal effect
Summary of the method: as §1

[14] = qHTS for Hypoxia signaling pathway (HIF-1) antagonists against the NCATS CANVASS Library (AID 1347374); note: nearly all actives have a fitted effect of over 60% in size; note: potency is the fitted concentration of half-maximal effect
Summary of the method: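 HRE-bla ME-180 cells (2,000/well, 0.5% dialyzed FBS) were pre-incubated 5 h, then given an 11-point compound series plus CoCl2 (60 uM solution as added) for 17 h at 37C. CCF4 β-lactamase read (ex 405, em 460/530 nm) after 2 h at RT.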

[15] = qHTS for activators of Nrf2/ARE signaling pathway screened against the NCATS CANVASS Library (AID 1347391); note: nearly all actives have a fitted effect of over 60% in size; note: potency is the fitted concentration of half-maximal effect
Summary of the method: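 Cells carrying an ARE-driven beta-lactamase reporter (HepG2 background) are dosed for 16 h, then stained with CCF4. Cell viability in the same wells is measured by CellTiter-Glo luminescence.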

[16] = qHTS for inhibitors of ER calcium dysfunction: SERCaMP assay screened against the NCATS CANVASS Library (AID 1347393); note: nearly all actives have a fitted effect of over 40% in size; note: potency is the fitted concentration of half-maximal effect
Summary of the method: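 SH-SY5Y GLuc-SERCaMP, 1000 cells/well, 4 h attach; cpd 16 h, 37C/5% CO2; thapsigargin (added as 6x 600 nM) 4 h; coelenterazine; luminescence. Reduced reporter release = ER Ca stabilization.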

[17] = Panc-1005 Cancer Cell Toxicity qHTS against the NCATS CANVASS Library (AID 1347349); note: nearly all actives have a fitted effect of over 60% in size; note: potency is the fitted concentration of half-maximal effect
Summary of the method: as §1

[18] = A2780 Cisplatin Sensitive Ovarian Cancer Cell Toxicity qHTS against the NCATS CANVASS Library (AID 1347353); note: nearly all actives have a fitted effect of over 60% in size; note: potency is the fitted concentration of half-maximal effect
Summary of the method: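 Seventy-two-hour exposure of cisplatin-sensitive A2780 ovarian cells to an 11-concentration qHTS series; cytotoxicity is inferred from loss of ATPLite luminescence. Bortezomib titration served as positive control.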

[19] = HPAF-II Cancer Cell Toxicity qHTS against the NCATS CANVASS Library (AID 1347346); note: nearly all actives have a fitted effect of over 55% in size; note: potency is the fitted concentration of half-maximal effect
Summary of the method: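 Cytotoxicity in HPAF-II pancreatic cancer cells: 72 h treatment across 11 concentrations, ATP-based CellTiter-Glo luminescence endpoint.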

[20] = UWB1.289 Cancer Cell Toxicity qHTS against the NCATS CANVASS Library (AID 1347347); note: nearly all actives have a fitted effect of over 60% in size; note: potency is the fitted concentration of half-maximal effect
Summary of the method: as §1

Measured: Potency

Luciferin 4-monooxygenase (Photinus pyralis), sequence (P08659 whole entry, looked up): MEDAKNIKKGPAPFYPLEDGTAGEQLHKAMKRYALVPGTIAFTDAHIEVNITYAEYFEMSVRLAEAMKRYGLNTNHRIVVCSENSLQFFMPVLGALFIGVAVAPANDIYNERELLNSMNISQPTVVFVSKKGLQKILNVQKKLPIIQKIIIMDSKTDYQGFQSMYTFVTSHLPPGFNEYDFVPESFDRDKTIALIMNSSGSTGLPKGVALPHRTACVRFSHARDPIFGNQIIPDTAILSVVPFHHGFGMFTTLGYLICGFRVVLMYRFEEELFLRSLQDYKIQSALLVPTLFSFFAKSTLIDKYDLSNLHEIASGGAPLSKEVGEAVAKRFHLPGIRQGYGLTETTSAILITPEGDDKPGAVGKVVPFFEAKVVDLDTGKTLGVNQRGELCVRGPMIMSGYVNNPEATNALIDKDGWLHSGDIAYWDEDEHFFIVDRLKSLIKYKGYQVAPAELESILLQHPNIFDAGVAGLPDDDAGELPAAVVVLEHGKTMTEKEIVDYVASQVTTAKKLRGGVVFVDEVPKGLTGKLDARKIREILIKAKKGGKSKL
Nuclear receptor subfamily 1 group I member 3 (Homo sapiens), sequence (Q14994 whole entry, looked up): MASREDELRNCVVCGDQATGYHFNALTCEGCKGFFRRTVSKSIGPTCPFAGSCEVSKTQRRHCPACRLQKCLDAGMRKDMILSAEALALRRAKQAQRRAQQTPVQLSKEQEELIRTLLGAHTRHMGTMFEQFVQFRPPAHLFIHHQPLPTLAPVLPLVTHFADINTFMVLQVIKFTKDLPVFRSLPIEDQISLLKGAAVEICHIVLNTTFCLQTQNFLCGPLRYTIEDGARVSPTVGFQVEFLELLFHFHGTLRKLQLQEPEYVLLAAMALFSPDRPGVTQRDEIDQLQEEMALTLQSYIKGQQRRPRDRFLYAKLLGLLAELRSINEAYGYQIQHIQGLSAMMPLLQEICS

COc1cc2c(cc1OC)[C@@H](c1ccc3c(c1)OCO3)C(C)C(C)C2=O (some centres not stated)
active: [6] 18.7 µM
not listed: [13] | [14] | [15] | [16] | [17] | [18] | [19] | [20]
inactive: all other assays above

C/C=C/C1C=CC2CC(C)CC(C)C2C1C(=O)CC(=O)NC(CO)C/C=C/CCCCC (configuration not stated)
inactive: [4] | [7] | [10] | [12]
active: [1] 10.6 µM | [13] 14.9 µM | [14] 29.8 µM | [15] 16.6 µM | [16] 6.09 µM

CC(C)[C@]12CC[C@@]3(C)[C@H](C)CC[C@H](O)[C@@]3(CC1)c1cc3c(cc12)[nH]c1ccccc13
inactive: [1] | [3] | [4] | [5] | [7] | [14] | [8] | [9] | [11] | [12]

C=C1CC[C@@H](O[C@H]2C[C@@](O)([C@H](C)NC(=O)c3[nH]c(C)c(Cl)c3Cl)[C@H](O)[C@@H](C)O2)[C@@H]2C=C[C@H](C)C(/C(O)=C3/C(=O)[C@H](C(C)C)N([C@@H]4O[C@H](C)[C@H](OC(N)=O)[C@H](OC(C)=O)[C@@H]4OC)C3=O)[C@@H]12 (some centres not stated)
active: [13] 5.95 µM | [14] 16.7 µM
inactive: [1] | [3] | [6] | [11] | [12] | [15] | [16]

C/C=C(/C)c1cc(O)c(C)c2c1Oc1cc(O)cc(C)c1C(=O)O2
inactive: [1] | [2] | [17] | [3] | [18] | [5] | [7] | [9] | [10] | [11]

CC(C)C[C@@H]1c2c(O)c(C=O)c(O)c(C=O)c2O[C@]2(C)C=C[C@@H](C(C)C)C[C@H]12
not listed: [2] | [4] | [8] | [10] | [13] | [14] | [20]
inactive: all other assays above

COc1cc(/C=C/C(=O)OC[C@@H](Cc2ccc(O)c(OC)c2)[C@@H](COC(=O)/C=C/c2ccc(O)c(OC)c2)Cc2ccc(O)c(OC)c2)ccc1O
inactive: [5] | [7] | [8] | [9] | [11] | [15]
active: [19] 8.41 µM | [20] 10.6 µM | [2] 23.6 µM | [17] 9.43 µM | [13] 8.41 µM | [3] 18.8 µM | [18] 9.35 µM | [6] 13.2 µM | [14] 7.47 µM | [10] 0.265 µM | [16] 3.43 µM

CC[C@H]1[C@H](C)[C@H](c2cc(OC)c(OC)cc2OC)[C@@H](C)[C@H](c2cc(OC)c(OC)cc2OC)[C@@]12C=C(OC)C(=O)C=C2OC
active: [2] 21.1 µM | [13] 18.8 µM | [18] 14.8 µM | [10] 1.88 µM | [15] 14.8 µM
inactive: [1] | [5] | [7] | [9] | [11] | [12]

C/C=C(/C)c1c(Cl)c(OC)c(C)c2c1Oc1c(Cl)c(O)c(Cl)c(C)c1C(=O)O2
active: [19] 13.3 µM | [13] 13.3 µM | [14] 10.6 µM
not listed: [2] | [6] | [9] | [17] | [18] | [20]
inactive: all other assays above

COc1ccc2[nH]c3c(c2c1)CCN1C[C@H]2C[C@@H](OC(=O)c4cc(OC)c(OC)c(OC)c4)[C@H](OC)[C@@H](OC)[C@H]2C[C@H]31
active: [19] 13.3 µM | [17] 13.3 µM | [10] 7.47 µM | [16] 6.09 µM
inactive: [1] | [4] | [5] | [7] | [14] | [8] | [9] | [11] | [15]

O[C@H]1c2ccccc2-c2c3c(cc4c2[C@@H]1NCC4)OCO3
active: [19] 18.8 µM | [18] 11.8 µM | [7] 16.6 µM | [14] 18.8 µM | [15] 18.6 µM
inactive: [1] | [2] | [5] | [8] | [12]

C=C[C@@]1(C)CC[C@@H]([C@H](C)C(=O)/C=C/C(C)(C)O)O1
inactive: [1] | [13] | [4] | [5] | [8] | [9] | [10] | [11] | [12]
active: [15] 13.2 µM

CC[C@H](C)[C@H]1NC(=O)[C@@H](NC(=O)C(C)C)[C@@H](C)OC(=O)[C@H](COC(=O)CNC(C)=O)NC(=O)[C@@H]([C@@H](C)O)NC(=O)[C@H](Cc2ccccc2)N(C)C(=O)[C@H](c2ccc(OC)cc2)NC1=O (Isobutyryl-T[d(aIle)][Phg(4-OMe)][NMeF][d(aThr)]S([Gly-Ac]); ester 1-C)
not listed: [7] | [8] | [15] | [16] | [19]
inactive: all other assays above

C/C1=C/[C@@H](C)[C@H](O)[C@@H](O)/C=C/CC/C=C/C(=O)O[C@@H]1[C@H](C)C(=O)CCCC1CC(=O)NC(=O)C1
not listed: [4] | [5] | [7] | [13] | [15] | [19]
inactive: all other assays above
